Compound activity deposited in PubChem BioAssay by National Center for Advancing Translational Sciences (NCATS).
In the library only some 3.6% were active in any assay of this set; here they are far more common.
IkB sig inh – IkB Signaling | actives 0.04% (n = 110,000) | AID 445, 2006 | Potency, µM (doses to about 57.1 µM) | ABC-DLBCL IkBa-CBG/CBR dual luciferase ratio, 4 h; response scale: scaled: untreated 0%, proteasome inhibitor 100%; active = well fitted curve in the direction sought with a large enough effect in the signal ratio, not every such curve was filed as active; inconclusive = small, poorly fitted or top-dose-only effect, or a change in a side signal; the % refers to the signal ratio;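 also: the direction sought is a rising ratio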
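In this assay, an IκBα–CBG68 fusion accumulates when IKK-driven degradation is blocked; native CBR normalizes for cell number. OCI-Ly3 cells were treated 4 h with compound and doxycycline, then green and red light read after Chroma-Glo addition.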
HEK293 cAMP ctrl – qHTS Assay for Agonists of the Thyroid Stimulating Hormone Receptor: Activators of Intracellular cAMP Concentrations in Parental HEK 293. parental HEK293 CNG cAMP sensor, membrane potential fluorescence. Potency, µM (titrated, usually from 57.1 µM), most hits filed as activators. actives 2.5% (n = 73,000). AID 938, 2007; also: nearly all actives have a fitted effect of over 55% in size
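Parental HEK 293 cells stably expressing a cAMP-gated CNG channel were loaded with membrane potential dye containing 100 uM RO 20-1724 for 60 min. Compound added for 30 min; depolarization read as fluorescence intensity at 590 nm.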
TSHR agonist – qHTS Assay for Agonists of the Thyroid Stimulating Hormone Receptor. Thyrotropin receptor (Homo sapiens), P16473. HEK293-CNG-TSHR cells (CNG channel as cAMP sensor), membrane potential dye, cAMP. Potency, µM (titrated, usually from 57.1 µM), hits mostly activators. actives 0.48% (n = 73,000); active = well fitted activation curve with a large enough effect in the main read-out, with a control signal flat, not every such curve was filed as active; inconclusive = small, poorly fitted or top-dose-only effect, or a change in a side signal; inactive = no such curve, though single readings can be large or run the other way; reference of the percent scale not stated here;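 also: the control signal comes from parental cells without the receptor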
Target sequence (P16473 whole entry, looked up): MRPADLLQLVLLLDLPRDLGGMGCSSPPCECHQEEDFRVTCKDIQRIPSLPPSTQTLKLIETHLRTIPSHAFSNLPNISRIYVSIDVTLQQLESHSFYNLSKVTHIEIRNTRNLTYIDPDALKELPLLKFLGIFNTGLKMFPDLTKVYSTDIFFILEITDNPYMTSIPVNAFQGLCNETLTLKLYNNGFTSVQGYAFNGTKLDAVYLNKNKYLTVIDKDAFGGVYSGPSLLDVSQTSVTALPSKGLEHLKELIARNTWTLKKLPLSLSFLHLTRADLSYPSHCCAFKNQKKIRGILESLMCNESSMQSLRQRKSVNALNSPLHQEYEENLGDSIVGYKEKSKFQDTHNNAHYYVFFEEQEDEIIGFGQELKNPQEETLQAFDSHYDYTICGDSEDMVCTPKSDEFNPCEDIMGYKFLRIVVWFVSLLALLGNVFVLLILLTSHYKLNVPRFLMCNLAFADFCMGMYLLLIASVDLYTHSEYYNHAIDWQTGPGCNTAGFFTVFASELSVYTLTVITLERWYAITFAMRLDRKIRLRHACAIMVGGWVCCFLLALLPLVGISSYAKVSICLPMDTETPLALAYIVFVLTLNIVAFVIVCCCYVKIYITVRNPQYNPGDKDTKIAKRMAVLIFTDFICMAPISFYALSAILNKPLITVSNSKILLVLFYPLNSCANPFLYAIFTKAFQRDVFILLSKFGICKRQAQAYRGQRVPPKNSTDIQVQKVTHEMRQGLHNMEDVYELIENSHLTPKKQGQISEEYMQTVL
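cAMP rise detected as CNG-channel membrane depolarization by fluorescent dye (emission 590 nm), 30 min after compound, following 60 min dye loading containing 100 uM RO 20-1724 at room temperature. Cells: TSHR/CNG HEK 293, with parental CNG HEK 293 as control.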
ERK AVP block – qHTS Assay for Inhibitors of the ERK Signaling Pathway using a Homogeneous Screening Assay; HEK293-V1b, vasopressin-stimulated pERK AlphaScreen; Potency, µM (doses to about 57.5 µM), usual class: inhibitors; actives 0.99% (n = 72,000); AID 995, 2007; also: nearly all actives have a fitted effect of over 55% in size
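Phosphorylated ERK1/2 detected via AlphaScreen bead proximity in lysates of V1b-expressing HEK293 cells given 25 nM vasopressin for 5 min after 30 min compound exposure (37 °C). AC50 from Hill equation; basal DMSO 0%, vasopressin 100%.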
CRE Fsk mod – Cell signaling CRE-BLA (Fsk stim); actives 2.5% (n = 71,000); AID 662, 2007; CHO CRE-bla reporter (cAMP response element driving beta-lactamase), forskolin EC10, beta-lactamase ratio; Potency, µM (top dose mostly 38.2 µM), actives largely listed as activators; active = well fitted activation curve with a large enough effect in the signal ratio, with a control signal flat, not every such curve was filed as active; inconclusive = small, poorly fitted or top-dose-only effect, or effect the other way, or a change in a side signal; the % refers to the signal ratio
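CRE-bla CHO cells stimulated with EC10 NKH 477 (water-soluble forskolin) and compound titrations, 3 h at 37C; beta-lactamase read with CCF4 after 2 h at room temperature. Activity from 460/530 nm emission ratio, AC50 values for positive or negative modulation.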
Each line names hits and unclear results; the compound was inactive in the other large screens. Unless noted, calls follow the shape of the dose curve; as a rule, active = well fitted curve in the direction sought with a large enough effect; inconclusive = small, poorly fitted or top-dose-only effect, or another doubt; inactive = no such curve, though single readings can be large; an effect the other way counts as inactive or inconclusive.

O=c1cc(CSc2nnc(-c3cccs3)n2Cc2ccccc2)nc2sc3ccccc3n12	IkB sig inh inconclusive, HEK293 cAMP ctrl 10µM, TSHR agonist inconclusive, CRE Fsk mod inconclusive
Cc1ccc(N(C(=O)Cn2nnc3ccccc32)C(C(=O)NCc2ccco2)c2ccc(C)o2)cc1 (stereo unspecified)	HEK293 cAMP ctrl inconclusive, TSHR agonist inconclusive
Cc1cc(C(=O)CSc2nnc(-c3cccc(F)c3)n2N)c(C)n1Cc1ccc2c(c1)OCO2	HEK293 cAMP ctrl 10µM, TSHR agonist inconclusive, CRE Fsk mod inconclusive
Cc1nonc1NC(=O)CSc1nnc(-c2ccoc2C)n1CC(C)C	none
COc1ccc(OCc2nnc(-c3ccccc3)o2)cc1	none (no result: HEK293 cAMP ctrl, TSHR agonist, ERK AVP block, CRE Fsk mod)
N#Cc1cccc(-c2nc3cnc(N4CCOCC4)nc3n(C[C@H]3CCCO3)c2=O)c1	HEK293 cAMP ctrl inconclusive, TSHR agonist inconclusive, CRE Fsk mod inconclusive
Cc1cc(C(=O)CSc2nnc(-c3cccs3)n2Cc2ccccc2)c(C)n1C	IkB sig inh inconclusive, HEK293 cAMP ctrl inconclusive, TSHR agonist inconclusive
CCN1CCN(c2ncc3c(n2)CC(c2cc(OC)c(OC)c(OC)c2)CC3=O)CC1 (stereo unspecified)	HEK293 cAMP ctrl 10µM, TSHR agonist inconclusive
CCCn1c(-c2ccc(F)cc2)nc2c(N3CCN(Cc4nc(OC)cc(OC)n4)CC3)nc(C)nc21	HEK293 cAMP ctrl 16µM, TSHR agonist inconclusive (no result: IkB sig inh)
CC1CCN(C(=O)COC(=O)c2n[nH]c3ccccc23)CC1	none
O=C(CCCN1C(=O)c2ccccc2C1=O)N1CCN(c2ccccn2)CC1	none
COc1ccc(Oc2ncc3nc(-c4ccc(Cl)cc4)c(=O)n(C[C@H]4CCCO4)c3n2)cc1	CRE Fsk mod inconclusive
CC1CN(Cc2nc3c(c(=O)n(C)c(=O)n3C)n2CC(=O)c2ccccc2)CC(C)O1 (stereo unspecified)	HEK293 cAMP ctrl inconclusive, TSHR agonist inconclusive
Cn1cc(Cl)c(C(=O)N(Cc2ccccc2)c2ccccn2)n1	none
CCOC(=O)c1c(C2CCN(C(=O)OCC)CC2)nc2ccccn12	HEK293 cAMP ctrl 0.32µM, TSHR agonist inconclusive, CRE Fsk mod inconclusive (no result: ERK AVP block)
N#Cc1ccc(CN2CCCC3(CCN(S(=O)(=O)c4ccccc4)CC3)C2)cc1	HEK293 cAMP ctrl 13µM, TSHR agonist inconclusive
CC(=O)NCCNc1nc(-c2cccc(C#N)c2)nc2ccccc12	CRE Fsk mod 13µM
CCCS(=O)(=O)N1CCN(C(=O)c2cccnc2)CC1	none (no result: IkB sig inh, ERK AVP block, CRE Fsk mod)
O=C1OCC2=C1C(c1ccc3c(c1)OCO3)Sc1ccccc1N2 (stereo unspecified)	IkB sig inh inconclusive, ERK AVP block 20µM
CCN1c2ccccc2-c2nc3ccccc3n2C1c1ccccn1 (stereo unspecified)	HEK293 cAMP ctrl 16µM, TSHR agonist inconclusive, CRE Fsk mod 13µM
CC(C)CCNC(=O)C(c1ccco1)N(CC1CCCO1)C(=O)Cn1nnc2ccccc21 (stereo unspecified)	HEK293 cAMP ctrl inconclusive, TSHR agonist inconclusive
C=CCn1c(SCCCc2ccccc2)nc2c1c(=O)[nH]c(=O)n2C	IkB sig inh inconclusive, CRE Fsk mod inconclusive (no result: ERK AVP block)
O=C1c2ccc(O)c(O)c2C(=O)c2c(O)ccc(O)c21	ERK AVP block 3.2µM (no result: IkB sig inh, HEK293 cAMP ctrl, TSHR agonist, CRE Fsk mod)
COc1ccc(-c2nnc(COc3ccc4ccccc4c3)o2)cc1OC	IkB sig inh inconclusive, HEK293 cAMP ctrl 4µM, TSHR agonist inconclusive, ERK AVP block inconclusive, CRE Fsk mod inconclusive
CCOC(=O)C(CC)N1CCN(Cc2ccc(F)cc2)C(=O)C1=O (stereo unspecified)	none (no result: HEK293 cAMP ctrl, TSHR agonist, ERK AVP block, CRE Fsk mod)
Cn1c(N)c(S(=O)(=O)c2ccc(Br)cc2)c2nc3ccccc3nc21	TSHR agonist inconclusive, ERK AVP block inconclusive, CRE Fsk mod 16µM
c1ccc2c(c1)nnn1c3ccccc3nc21	CRE Fsk mod 10µM
O=C(CCCOc1ccc(Cl)cc1Cl)N1CCN(c2ccccn2)CC1	HEK293 cAMP ctrl inconclusive, TSHR agonist inconclusive, ERK AVP block 40µM, CRE Fsk mod inconclusive
COc1ccc(OC)c(-c2nnc(NC(=O)C(C)Sc3nncn3C)s2)c1 (stereo unspecified)	HEK293 cAMP ctrl inconclusive, TSHR agonist inconclusive, CRE Fsk mod 13µM (no result: ERK AVP block)
C=CCNc1oc(-c2cccc3ccccc23)nc1C#N	ERK AVP block inconclusive, CRE Fsk mod 13µM
CCN1C(=O)CC(n2c(C)nc3ccccc32)C1=O (stereo unspecified)	CRE Fsk mod inconclusive
CCOC(=O)C(C(C)=O)c1c(Br)c(O)c(O)c2c(C(=O)c3ccc(C)cc3)coc12 (stereo unspecified)	IkB sig inh inconclusive, ERK AVP block inconclusive, CRE Fsk mod inconclusive
O=C(NCCc1c[nH]c2ccccc12)C(F)(F)C(F)F	CRE Fsk mod inconclusive
CC1CCN(c2oc(-c3cccc4ccccc34)nc2C#N)CC1	CRE Fsk mod 10µM
CN1C(=O)Cn2c1nc1ccccc12	HEK293 cAMP ctrl 20µM, TSHR agonist inconclusive
COc1ccccc1CNc1ccnc(-c2cccc(C#N)c2)n1	ERK AVP block 32µM, CRE Fsk mod inconclusive
O=c1cnc2cnc(N3CCOCC3)nc2n1Cc1ccc(F)cc1	HEK293 cAMP ctrl 2.5µM, TSHR agonist inconclusive, ERK AVP block inconclusive, CRE Fsk mod inconclusive
CCC(C)(C)NC(=O)C(c1cccn1C)N(Cc1ccccc1)C(=O)Cn1nnc2ccccc21 (stereo unspecified)	HEK293 cAMP ctrl 10µM, TSHR agonist inconclusive
O=c1c(-c2ccccc2)n[nH]c2ccccc12	none
CCNc1nc(OC)nc(Oc2ccc(=O)n(-c3ccccc3)n2)n1	CRE Fsk mod inconclusive
COc1ccc(CNC(=O)C(c2ccco2)N(Cc2cccs2)C(=O)Cc2cccs2)cc1 (stereo unspecified)	HEK293 cAMP ctrl 20µM, TSHR agonist inconclusive
Cc1oc(-c2cccc(Cl)c2)nc1CN1CCC(C(=O)NC(C)C)CC1	none (no result: HEK293 cAMP ctrl, TSHR agonist, ERK AVP block, CRE Fsk mod)
O=C1c2oc3ccccc3c(=O)c2C(c2cccc(O)c2)N1c1nncs1 (stereo unspecified)	none (no result: HEK293 cAMP ctrl, TSHR agonist, ERK AVP block, CRE Fsk mod)
Cc1nnc(OCc2nc3ccccc3n2C)c2ccccc12	CRE Fsk mod 2.5µM
COc1ccccc1CNC(=O)c1c(O)c2cc(OC)c(OC)cc2[nH]c1=O	none
CCCCOc1ccccc1NC(=O)c1ccco1	IkB sig inh inconclusive, HEK293 cAMP ctrl 16µM, TSHR agonist inconclusive, CRE Fsk mod inconclusive
CCn1cc(C(=O)NCCCN(CC(C)C)CC(C)C)c(=O)c2cc(S(=O)(=O)N3CCc4ccccc4C3)ccc21	none (no result: HEK293 cAMP ctrl, TSHR agonist, ERK AVP block, CRE Fsk mod)
CCOC(=O)C1C(=O)NC(N2CCOCC2)=NC1c1ccco1 (stereo unspecified)	none
COCCN1C(=O)c2ccccc2C(C(=O)NCCN(C)C)C1c1ccc(F)cc1 (stereo unspecified)	HEK293 cAMP ctrl inconclusive, TSHR agonist inconclusive
COc1ccc(N(C(=O)Cn2nnc3ccccc32)C(C(=O)NCc2ccco2)c2ccc(C)o2)cc1 (stereo unspecified)	TSHR agonist 25µM
